PostGolgi ctrl – inhibits growth of the yeast control strain | 98,000 compounds, 5% hits | efflux-deficient yeast background strain, growth absorbance A615, 16 h | inhibition, % at 10 µM | AID 738
GALR2 antag – antagonists of human galanin receptor 2 (GALR2); GALR2-expressing cells, antagonist mode; inhibition, % at 4 µM; 140,000 compounds, 0.39% hits; in the data active = inhibition above about 27%;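 note: cells stimulated with galanin 1-16 at roughly its EC80; 0% = agonist challenge control and 100% = basal control without agonist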
Target sequence (O43603 whole entry, looked up): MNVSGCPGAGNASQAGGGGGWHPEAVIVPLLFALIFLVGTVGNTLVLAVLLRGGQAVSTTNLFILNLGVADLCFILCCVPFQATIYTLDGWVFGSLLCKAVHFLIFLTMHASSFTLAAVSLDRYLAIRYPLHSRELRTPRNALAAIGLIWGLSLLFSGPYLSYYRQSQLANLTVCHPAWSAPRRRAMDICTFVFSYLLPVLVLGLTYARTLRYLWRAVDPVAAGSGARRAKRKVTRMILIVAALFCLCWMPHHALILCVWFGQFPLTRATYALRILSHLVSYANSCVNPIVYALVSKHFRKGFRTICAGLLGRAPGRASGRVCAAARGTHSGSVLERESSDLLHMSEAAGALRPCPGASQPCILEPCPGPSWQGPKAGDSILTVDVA
GALR2 ag – agonists of human galanin receptor 2 (GALR2). O43603. activation, % (concentration not given with the values). GALR2-expressing cells, agonist activation read-out. 140,000 compounds, 0.48% hits; in the data active = activation above about 5%, passing the limit was not always enough;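 note: 0% = vehicle buffer wells and 100% = reference agonist at full effect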
S1P2 blocker – blocks the human S1P2 receptor; AID 736; inhibition, % at 5 µM; O95136; 97,000 compounds, 0.21% hits; cell-based S1P2 antagonist assay, inhibition at 5 uM; in the data active = inhibition above about 45%;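 note: CRE beta-lactamase reporter cells expressing human S1P2 stimulated with S1P; 0% = agonist at EC80 alone and 100% = agonist plus reference antagonist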
PostGolgi yeast – growth inhibition of a yeast mutant, post-Golgi transport screen. inhibition, % at 10 µM. 98,000 compounds, 0.9% hits. post-Golgi transport phenotypic cell assay. AID 739;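 note: yeast cells grown in 1536-well plates; yeast grown about 18 h at 30C before absorbance read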
S1P2 agonist – agonists of human S1P2 receptor. O95136. S1P2-expressing cell line, agonist reporter read-out. activation, % at 4.5 µM. 97,000 compounds, 0.46% hits. AID 729; in the data active = activation above about 16%;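 note: 0% = vehicle low control and 100% = maximal reference agonist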
* = called active by the depositor; . = no result shown. This excerpt belongs to a sample that is enriched for hits. Cut-off read from the data, not from the text of the source, unless noted: active = inhibition above about 30%; inactive = the rest.

SMILES | PostGolgi ctrl | GALR2 antag | GALR2 ag | S1P2 blocker | PostGolgi yeast | S1P2 agonist
COc1cc(-c2nn3c(Cc4ccccc4)nnc3s2)cc(OC)c1OC | 43* | -31 | 1 | -53 | 20 | 21*
O=C1SC(SCc2ccccc2)=N/C1=C\c1ccco1 | 3 | 12 | -2 | 11 | -1 | -9
Cc1ccc(C)c(C(=O)NCc2ccncc2)c1 | -3 | -3 | -3 | -2 | 35* | -5
OC(Cn1cncn1)c1ccc(Cl)cc1 (configuration not stated) | -5 | 0 | -2 | 18 | 4 | -3
c1ccc(Nc2ccccc2Nc2ccccn2)nc1 | 1 | 2 | -2 | 0 | 9 | -7
COc1ccc(C2C=C(c3ccc(Br)s3)Nc3ncnn32)cc1OC (configuration not stated) | 35* | 22 | -1 | . | 2 | .
CCOc1ccc(-c2nnc3n2N=C(c2ccc(OC)cc2)CS3)cc1 | -2 | -1 | -2 | -25 | 1 | 2
CCOC(=O)C1C(=O)CC(C)(O)C(C(=O)OCC)C1c1ccccc1 (configuration not stated) | . | 12 | -2 | 108* | . | -5
CC1(C)CC(NC(=O)CCC2CCCC2)CC(C)(C)N1 | 40* | -6 | 0 | 12 | -8 | 2
Cn1c(=O)c2c(nc(CN3CCN(C(=O)c4ccco4)CC3)n2CCCc2ccccc2)n(C)c1=O | 32* | 0 | -2 | 2 | -3 | -5
O=C(c1cn(-c2ccccc2)nc1-c1cccs1)N1CCN(c2ccccn2)CC1 | 54* | 5 | 0 | 28 | -3 | -7
CC1Cc2nc(SCC(=O)NCc3ccco3)n(Cc3ccccc3)c(=O)c2S1 (configuration not stated) | 43* | 8 | 0 | . | -15 | .
COc1ccc([N+](=O)[O-])cc1NC(=O)c1ccc(C)o1 | . | 2 | -2 | . | . | .
O=C(COc1ccccc1)Nc1cccc(-c2nc3ccccc3[nH]2)c1 | . | 8 | -1 | . | . | .
Cc1cc(C)nc(/N=c2/ssnc2Cl)c1 | 54* | 10 | -2 | 39 | 64* | -6
N#C/C(=C\c1c[nH]c2ccccc12)C(=O)Nc1ncc(Cc2ccc(Cl)cc2Cl)s1 | . | -10 | 6.4* | . | . | .
COc1cccc(C(=O)Nc2ccc3nc(N4CCN(c5ncccn5)CC4)cc(C)c3c2)c1OC | 41* | 7 | 1 | 2 | -2 | -2
COc1ccc(C)cc1NC(=O)CN1CCN(S(=O)(=O)c2ccc(Cl)cc2)CC1 | 50* | 10 | -1 | -19 | 16 | -2
CCOc1ccccc1C(=O)N[C@H](C(=O)OCc1cc([N+](=O)[O-])cc2c1OCOC2)C(C)C | . | -12 | -1 | . | . | .
Cc1nc(SCC(=O)Nc2c(C)n(C)n(-c3ccccc3)c2=O)[nH]c(=O)c1C | . | 9 | -2 | -1 | . | -6
O=C1c2ccccc2C(=O)C1c1nccc2ccccc12 | 61* | 13 | 1 | . | 4 | .
COc1ccc(S(=O)(=O)Nc2ccccc2SC)cc1C | 36* | 3 | -1 | 15 | 1 | -7
c1ccc2cc(CSCc3nc4ccccc4[nH]3)ccc2c1 | . | 21 | -1 | . | . | .
O=C(C1CC1)N1CCc2cc(Br)cc(S(=O)(=O)N3CCCCCC3)c21 | 41* | 2 | 1 | . | -1 | .
O=C(CCCn1c(SCC(=O)NC2CCCCC2)nc2ccccc2c1=O)NCC1CCCO1 (configuration not stated) | 7 | -1 | 0 | 15 | -1 | -2
SMILES | PostGolgi ctrl | GALR2 antag | GALR2 ag | S1P2 blocker | PostGolgi yeast | S1P2 agonist
C=CCOc1c(OC)cc(/C=N/Nc2cccc(C(=O)O)c2)c(Br)c1Br | . | -4 | 0 | . | . | .
CCC(C)Sc1nc2c(cnn2-c2ccccc2)c(=O)[nH]1 (configuration not stated) | 27 | -1 | 1 | . | 1 | .
COC(=O)C1CC(O)CN1C(=O)c1ccco1 (configuration not stated) | 34* | -2 | -1 | 1 | -1 | -3
Cc1ccc(C2=Nc3ccccc3N=C(c3ccc([N+](=O)[O-])cc3)C2)c(O)c1 | . | -16 | 0 | . | . | .
CC(C)CC(COCc1ccc(F)cc1)N1CCN(C(=O)c2cccc(C(F)(F)F)c2)CCC1=O (configuration not stated) | . | -7 | -1 | . | . | .
Clc1cccc(CON/C=N/c2ncnc3sccc23)c1 | 35* | 2 | -2 | 14 | 21 | -6

High-throughput results from PubChem BioAssay.
